POLK inh: blocks human DNA polymerase kappa activity; AID 588579; Q9UBT6; 0.53% of 400,000 active; purified Pol kappa, fluorescent DNA synthesis assay, 10 min; Potency, µM (titrated, usually from 107 µM), most hits filed as inhibitors
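Fluorescent qHTS in 1536-well format: enzyme (10 nM) and compound sat 15 min at room temperature before 50 nM substrate (final) was added. Signal taken at 0 and 10 min; no-enzyme buffer wells were negative controls.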
POLB inh: blocks human DNA polymerase beta activity | P06746 | Pol beta primer extension/strand displacement, fluorescence kinetic | Potency, µM (doses to about 114 µM), most hits filed as inhibitors | 1.3% of 340,000 active | AID 485314
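Curves were derived by four-parameter Hill fits of normalized qHTS data. The kinetic fluorescent primer-extension read was taken at 0 and 10 min after 50 nM substrate, following a 15 min room-temperature preincubation of 10 nM enzyme with compounds.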
Pol eta inh: inhibitors of human DNA polymerase eta | 1.2% of 390,000 active | Q9Y253 | Potency, µM (doses to about 114 µM), actives largely listed as inhibitors | recombinant Pol eta, fluorescent DNA replication assay
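Fluorescent replication assay: 50 nM final substrate added after a 15 min room-temperature compound preincubation with 10 nM enzyme. Signal taken at 0 min and again at 10 min.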
Pol iota inh: DNA polymerase iota (human) inhibition | Pol iota fluorescent replication assay, 10 min | Potency, µM (top dose mostly 115 µM), usual class: inhibitors | 1% of 390,000 active
Target sequence (Q9UNA4 whole entry, looked up): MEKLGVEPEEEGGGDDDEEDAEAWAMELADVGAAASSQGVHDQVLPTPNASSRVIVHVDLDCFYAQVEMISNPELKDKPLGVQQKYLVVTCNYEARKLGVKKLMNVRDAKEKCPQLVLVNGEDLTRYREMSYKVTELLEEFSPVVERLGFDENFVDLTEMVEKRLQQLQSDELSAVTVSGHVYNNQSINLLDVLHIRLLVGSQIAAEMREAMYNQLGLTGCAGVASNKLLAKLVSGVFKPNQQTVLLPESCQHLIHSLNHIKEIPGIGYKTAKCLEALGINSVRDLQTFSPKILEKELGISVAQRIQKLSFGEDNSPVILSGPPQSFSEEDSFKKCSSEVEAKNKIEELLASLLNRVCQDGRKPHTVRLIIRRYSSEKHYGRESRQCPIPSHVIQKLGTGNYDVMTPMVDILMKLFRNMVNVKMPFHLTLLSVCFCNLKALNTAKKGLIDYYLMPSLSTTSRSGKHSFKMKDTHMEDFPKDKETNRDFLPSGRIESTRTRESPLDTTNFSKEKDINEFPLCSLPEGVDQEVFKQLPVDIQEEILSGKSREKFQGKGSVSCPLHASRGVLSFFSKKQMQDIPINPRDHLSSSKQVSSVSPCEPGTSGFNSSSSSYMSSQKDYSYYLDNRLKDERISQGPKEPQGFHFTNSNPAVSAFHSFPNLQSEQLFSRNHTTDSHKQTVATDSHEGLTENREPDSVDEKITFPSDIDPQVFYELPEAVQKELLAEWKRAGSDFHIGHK
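Fluorescent replication assay read twice, at 0 min and 10 min after adding 50 nM (final) substrate. Enzyme (10 nM) and compounds were first incubated 15 min at room temperature; enzyme-free buffer wells were negative controls.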
WRN inhibitor: inhibitors of human WRN helicase. WRN helicase unwinding, fluorescent forked duplex, kinetic. 0.46% of 360,000 active. AID 651768. Potency, µM (series often up to 114 µM), hits mostly inhibitors; further: nearly all actives have a fitted effect of over 55% in size
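Enzyme (20 nM final) and test compound sit together 15 min at room temperature before substrate addition. Substrate is a single-forked duplex oligonucleotide (100 nM) labelled with fluorophore and quencher, with 2 mM ATP; helicase unwinding raises red fluorescence, read kinetically.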
A number is an active result; - = inactive; ? = inconclusive; . = not tested or not shown; ! = a repeat was not active; [ ] = another dose, or the depositor's remark. Shown are actives, neighbours in structure and some others; about 2.3% of the full set was active somewhere. The call rests on the fitted dose curve; in most records, active means well fitted curve in the direction sought with a large enough effect; inconclusive means small, poorly fitted or top-dose-only effect, or another doubt; inactive means no such curve, though single readings can be large; an effect the other way counts as inactive or inconclusive.

SMILES	POLK inh	POLB inh	Pol eta inh	Pol iota inh	WRN inhibitor
O=S(=O)(Cc1cc(NCc2ccccc2)nc(-c2ccncc2)n1)c1ccccc1	-	79µM	-	-	-
COc1ccc(Cc2nnc(Nc3ccccc3)s2)cc1Br	-	56µM	?	?	56µM
O=C(Nc1ccc(S(=O)(=O)Nc2nccs2)cc1)C1=NN(c2ccccc2)C(=O)CC1	-	?	50µM	?	-
Cc1c(C)c(C)c(/C=C/c2ccnc3ccccc23)c(C)c1C	-	.	.	-	.
S=c1[nH]nc(-c2ccccc2)n1/N=C/C=C/c1ccco1	-	45µM	-	-	-
Cc1ccnc(NS(=O)(=O)c2ccc(CC(C)C)cc2)c1	-	100µM	-	-	-
CC(C)C[C@H](NC(=O)[C@H](Cc1ccccc1)NC(=O)[C@H](Cc1ccccc1)NC(=O)[C@@H](N)CO)C(=O)N[C@@H](CCCN=C(N)N)C(=O)N[C@@H](CC(N)=O)C(=O)O	-	.	.	.	.
Cc1nc(-c2ccc(C(=O)O)cc2)cs1	-	79µM	-	-	-
Cc1nn2c(=O)cc(COC(=O)c3ccc(NC(=O)c4cccs4)cc3)nc2s1	-	-	-	-	.
CN1CCc2nc(SCC(=O)Nc3cccc(F)c3)c(C#N)c(-c3cccs3)c2C1	-	-	-	-	-
COC1=C/C(=C/c2c(N)n3nc(-c4ccc(C)cc4)sc3nc2=O)C=CC1=O	-	56µM	22µM	14µM	-[11.6 µM]
CC(=O)Nc1ccc(NC(=O)CC(C)n2ccc(C)n2)cc1 (stereo unspecified)	-	-	-	-	.
O=C(COc1ccccc1C(=O)Nc1ccccc1)Nc1ccc(Br)cc1	-	.	.	-	.
CCN(C(=O)CSc1nc2n[nH]c(C)c2c(=N)n1-c1cccc(OC)c1)c1cccc(C)c1	-	-	-	-	.
CN(C)S(=O)(=O)c1cccc(NC(=S)Nc2cccc3cnccc23)c1	-	-	-	2.8µM	-
CC12CCC(C/C1=N\N=C1\NC(=O)/C(=C\c3ccc(Cl)cc3)S1)C2(C)C (stereo unspecified)	-	-	50µM	-	?
Cc1ccc(N2CC(NC(=O)c3cccs3)CC2=O)cc1C (stereo unspecified)	-	-	-	-	.
O=C(/C=C/c1ccco1)Nc1ccc(F)cc1	-	32µM	.	?	.
Cc1nc2c(C(=O)NCCc3ccc(Cl)cc3)c[nH]n2c(=O)c1Cc1ccc(Cl)cc1	?	22µM	89µM	79µM	.
CC1CC=CC2C1C(=O)N(Cc1ccccc1)C2c1ccc(F)c(Br)c1 (stereo unspecified)	-	.	.	-	.
O=C(N/N=C/c1ccccn1)c1cc(-c2ccc3ccccc3c2)n[nH]1	-	20µM	?	?	?
O=C(/C=C/c1ccco1)NC(=S)Nc1ccc(Cl)cn1	-	35µM	?	?	-
COCCN(CC(=O)Nc1cccc(C)c1C)C(=O)c1cc2c(s1)CCC2	?	.	?	89µM	-[11.6 µM]
COc1cc(/C=C2\C(=O)ON=C2c2ccccc2)cc(OC)c1OC	-	-	-	-	-
O=C(c1ccco1)N1CCN(C(=O)c2ccc(-c3ccc([N+](=O)[O-])cc3)o2)CC1	28µM	.	22µM	18µM	?
SMILES	POLK inh	POLB inh	Pol eta inh	Pol iota inh	WRN inhibitor
CC(=O)NCc1ccc(C(=O)CSc2nnc(-c3ccncc3)n2Cc2ccccc2)o1	79µM	20µM	20µM	22µM	?
COc1ccc(-c2nc(SCC(=O)NC(C)CCc3ccccc3)n[nH]2)cc1 (stereo unspecified)	-	-	-	-	.
Cc1sc2ccccc2[n+]1CCCCI	-	.	.	?	.
CCn1c2ccccc2c2nnc(SCc3ccccc3)nc21	-	?	-	?	-
Cn1ncc2c(NCc3ccc(Cl)cc3)ncnc21	-	-	-	-	.
CCc1ccc(S(=O)(=O)/N=C2/C=C(Sc3ncn[nH]3)C(=O)c3ccccc32)cc1	-	-	6.3µM	1.1µM	20µM
O=C(COc1ccc(Cl)cc1)OCc1cc(=O)n2nc(-c3cccs3)sc2n1	-	25µM	?	?	.
CC1=CC(c2ccc(Cl)cc2)n2nc(NS(=O)(=O)c3ccc(C)cc3)nc2N1 (stereo unspecified)	-	-	-	?	-
C=CCn1c(SCC(=O)c2ccc(CNC(C)=O)o2)nc2ccccc2c1=O	?	?	?	16µM	-
CC(Sc1ccsc1[N+](=O)[O-])C(=O)NCc1ccco1 (stereo unspecified)	?	22µM	40µM	?	-
CCC(C)C(N)C(=O)NC(CC(N)=O)C(=O)NC(CC(C)C)C(=O)NC(CCCCN)C(=O)NC(C)C(=O)NC(CC(C)C)C(=O)NC(C)C(=O)NC(C)C(=O)NC(CC(C)C)C(=O)NC(C)C(=O)NC(CCCCN)C(=O)NC(CCCCN)C(=O)NC(C(=O)NC(CC(C)C)C(N)=O)C(C)CC (stereo unspecified)	-	.	.	.	.
CCOc1cc(Br)cc(/C=C2\SC(=Nc3ccccc3)NC2=O)c1O	-	?	?	?	-
COc1cc(NC(=O)C2CCN(C(=O)c3sc4nc[nH]c(=O)c4c3C)CC2)cc(OC)c1OC	-	-	-	-	.
O=C1NC2CCCCC2C(=O)N1OS(=O)(=O)c1ccccc1 (stereo unspecified)	-	.	-	?	50µM
CC(C)NC(=O)c1sc2ncccc2c1-n1cccc1	-	-	-	-	.
O=C1NN(c2cccc(Br)c2)C(=O)/C1=C/c1cccs1	-	-	79µM	?	-
CCOc1ccccc1CNC(=O)c1cc2c(=O)n(Cc3ccccc3)ccc2nc1C	-	25µM	-	?	.
CCn1c(=O)cc(OCC(=O)N2CCN(c3ccc(C)cc3)C(C)C2)c2ccccc21 (stereo unspecified)	-	-	-	-	.
Cc1nc2c(C(=O)NCCc3ccccc3)c[nH]n2c(=O)c1Cc1ccccc1F	-	?	-	79µM	.
COc1ccc(OC)c(C(c2c(C)[nH][nH]c2=O)c2c(C)[nH][nH]c2=O)c1	-	-	-	28µM	-
Cc1ccc(-c2nn(-c3ccccc3)cc2C2CC(c3ccccc3)=NN2C(=O)CCC(=O)O)cc1 (stereo unspecified)	-	-	-	-	-
CCOC(=O)C1CCN(C(=O)Cn2nc(CC)n3c(cc4sccc43)c2=O)CC1	-	-	-	-	.
CN(C)c1ccc(/C=C/c2ccnc3ccc(O)cc23)cc1	-	.	.	?	.
CCNc1ccccc1CP(=O)(c1ccccc1)c1ccccc1O (stereo unspecified)	-	50µM	-	14µM	?
C=C1C(=O)O[C@@H]2[C@@H]1CC/C(C)=C\CC[C@@]1(C)O[C@H]21	-[12 µM]	.	.	.	.
Cc1nc2ccccn2c1C(=O)N/N=C/c1ccc([N+](=O)[O-])cc1	-	-	-	-	-
CCOC(=O)c1ccc(NC(=O)CSc2cn(CC(=O)N3CCCC3)c3ccccc23)cc1	-	-	-	-	.

Assay outcomes (PubChem BioAssay)
